From PubChem
Most compounds without a hit are left out; they make up all but 9.3% or so of the library.
VACV mCherry inh: qHTS for Stage-Specific Inhibitors of Vaccinia Orthopoxvirus: mCherry Reporter Primary qHTS; AID 720579, 2013; Vaccinia virus mCherry reporter infection, fluorescence; Potency, µM (highest dose often 36.5 µM), for inactives: at the highest dose activity change, negative = inhibition, actives largely listed as inhibitors; 310,000 tested, 0.63% active; calls by dose curve; tested in A549 cells; further: potency means the concentration at half of the fitted maximal effect; nearly all actives have a fitted effect of over 35% in size
HCMV inh: qHTS Assay for inhibitors of the human cytomegalovirus (HCMV) | 410,000 tested, 4.5% active | activity change, negative = inhibition, % at 57.5 µM | HFF cells, HCMV-luciferase reporter, 72 h; active compounds read low; in the data active means activity change below about -60%; inconclusive means no clear call, values can overlap the other calls; inactive means above about -39%
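Compounds were evaluated in HFFs infected with an HCMV luciferase reporter virus (MOI 1 PFU/cell). Luciferase in lysates collected 72 h post infection served as the replication measure.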
FMDV antiviral: High Throughput Screening for Foot and Mouth Disease Virus Antivirals. 410,000 tested, 1.2% active. Potency, µM (highest dose often 57.9 µM), for the others: at the highest dose activity change, negative = inhibition, usual class: inhibitors. FMDV antiviral cell-based qHTS; calls by dose curve; tested in HEK293T cells; further: read-out not given here; potency means the concentration at half of the fitted maximal effect; nearly all actives have a fitted effect of over 45% in size
HCV inh: qHTS Assay for Inhibitors of Hepatitis C Virus (HCV); Huh7.5.1 HCVcc-Cre infection, luciferase reporter, 44 h; Potency, µM (doses to about 41.8 µM), without a hit: at the highest dose activity change, negative = inhibition, hits mostly inhibitors; 340,000 tested, 3.4% active; AID 651820, 2012; further: potency means the concentration at half of the fitted maximal effect
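Cells (1,000/well) were plated 4 h before compound, then infected with HCVcc-Cre virus (~0.5 moi). After 44 h further culture, infection was read as luciferase luminescence following a 15 min substrate incubation at room temperature.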
Sm TGR block: qHTS Assay for the Inhibitors of Schistosoma Mansoni Peroxiredoxins; purified TGR, DTNB reduction, TNB absorbance 405 nm; Potency, µM (doses to about 114 µM), for inactives: top-dose activity change, negative = inhibition, most hits filed as inhibitors; 360,000 tested, 3% active; further: potency means the concentration at half of the fitted maximal effect; nearly all actives have a fitted effect of over 60% in size
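First, TGR (20 nM dispensed) and NADPH were mixed with compound. Second, a 15 min room-temperature incubation followed. Third, further NADPH and then DTNB were added to start the reaction. Finally, TNB absorbance was monitored kinetically.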
Vaccinia Venus: qHTS for Stage-Specific Inhibitors of Vaccinia Orthopoxvirus: Venus Reporter Primary qHTS; Potency, µM (highest dose often 36.5 µM), without a hit: top-dose activity change, negative = inhibition, actives largely listed as inhibitors; AID 720580, 2013; Vaccinia virus Venus reporter expression, fluorescence; 330,000 tested, 0.46% active; calls by dose curve; tested in A549 cells; further: potency means the concentration at half of the fitted maximal effect; nearly all actives have a fitted effect of over 30% in size
Active calls of the source: *; i = inactive; ? = inconclusive; . = no result shown; + = active, no number; [ ] = another dose, or the depositor's remark. Unless noted, the call rests on the fitted dose curve; in most records, active means well fitted curve in the direction sought with a large enough effect; inconclusive means small, poorly fitted or top-dose-only effect, or another doubt; inactive means no such curve, though single readings can be large; an effect the other way counts as inactive or inconclusive. On the % scale 0 is the no-effect control and ±100 the full control effect.

SMILES	VACV mCherry inh	HCMV inh	FMDV antiviral	HCV inh	Sm TGR block	Vaccinia Venus
CC(=O)c1cccc(-c2ccc3c(c2)C(C)(Cc2ccc(S(C)(=O)=O)cc2)C(=O)N3)c1 (stereo not drawn)	i	45	4%	.	.	-10%
Cc1cc(C)n(-c2ccc(NC(=O)C3CCN(Cc4cnc(C)s4)CC3)cc2)n1	-2%	-60*	-28%	-15%	0%	-11%
CCN(CC)C(=O)Oc1ccc2oc(=O)cc(-c3cc4cccc(OC)c4o3)c2c1	-6%	10	-30%	11µM*	2%	-14%
C=C(C)c1cccc(C(C)(C)NC(=O)N2CCN(CC(N)=O)CC2)c1	.	-3	-24%	-9%	45µM*	-15%
CCCCNC(=O)Cn1c(=O)oc2cc(S(=O)(=O)N3CC(C)CC(C)C3)ccc21 (stereo not drawn)	i	1	2%	-26%	-11%	-10%
CCc1ccccc1NC(=S)N(CCOC)C(C)c1ccco1 (stereo not drawn)	i	-1	5%	-4%	11%	-12%
CCn1cc(C(=O)N[C@@H](CCSC)C(=O)NCCN2CCOCC2)c(=O)c2cc3c(cc21)OCO3	.	+	13%	12%	-3%	.
Cc1cc(C)n(-c2ccc(C(=O)OCC(=O)N(CC(C)C)C3CCS(=O)(=O)C3)cc2)n1 (stereo not drawn)	.	-86*	21%	-3%	1%	.
Cc1ccc(C)c(S(=O)(=O)c2nnn3c2nc(NC2CCCC2)c2sccc23)c1	?	-107*	?	.	11%	?
Cc1cccc(OCCN2C(=O)C(=O)c3cc(C)ccc32)c1	?	-89*	7%	?	-1%[57.1 µM]	4%
COc1ccccc1[As](=O)(O)CC(O)COc1ccc(Cl)cc1Cl (stereo not drawn)	.	-18	.	.	40µM*	.
COc1cc2ccccc2cc1C(=O)Nc1ccccc1Cl	.	66	-8%	?	1%	.
COc1ccc(S(=O)(=O)N2CCN(c3ccc(F)cc3)CC2)cc1OC	.	12	-16%	9%	1%	.
Cc1ccc(OCC(=O)NCC2(N3CCOCC3)CCCCC2)cc1C	1%	-60*	-21%	.	-3%	-9%
COc1ccc(C2C(C(=O)OC(C)C)=C(C)N=c3s/c(=C\c4cccs4)c(=O)n32)cc1 (stereo not drawn)	.	-10	-16%	7%	-7%	-7%
COc1cc(OC)c(OC)cc1CN1CCN(Cc2ccc(SC)cc2)CC1	.	-36	-26%	?	-9%	.
Cc1nnc2n(C3CCCCC3)c(=O)c3c4c(sc3n12)COC(C)(C)C4	.	-28	2%	10%	40µM*	-14%
COc1ccc(CC(=O)Nc2cc(-c3nc4cccnc4s3)ccc2C)cc1	-2%	75	31%	.	-8%	-14%
COc1ccc(OC)c(NC(=O)NCCc2c[nH]c3ccccc23)c1	.	-87*	2%	?	6%	.
COc1ccc(/C=C/c2c(-c3ccc(OC)cc3)sc3ccc(N4CCOCC4)cc23)cc1	?	.	-21%	-5%	6%	-10%
CC1(C)CC(=O)C(=CN2CCOCC2)C(=O)C1	0%	-8	-1%	20%	7.1µM*	-2%
CC(C)N1C(=O)/C(=C\c2nc3ccccc3c(=O)n2-c2ccccc2)c2ccccc21	11µM*	-95*	18µM*	?	-5%	?
Cc1ccc2sc(N(CCCN(C)C)C(=O)c3ccc(S(=O)(=O)N(C)C4CCCCC4)cc3)nc2c1C	?	-35	-4%	?	10%	?
O=C(N/N=C/c1ccc(Br)s1)c1ccccn1	i	34	9%	15%	4%	-17%
CCCCCCCCCCCCCCCCn1cc[n+](C)c1	?	-96*	32µM*	5.6µM*	13%	?
SMILES	VACV mCherry inh	HCMV inh	FMDV antiviral	HCV inh	Sm TGR block	Vaccinia Venus
Nc1nc(N)nc(-c2cc(O)ccc2O)n1	-21%	?	38%	-15%	-29%	-26%
Clc1ccc(-c2n[nH]c3c2CCC3)cc1Cl	-23%	-30	16%	-17%	7%	-23%
O=C1NCN(c2ccccc2)C12CCN(C(c1cc3ccccc3o1)c1nnnn1C1CCCC1)CC2 (stereo not drawn)	-5%	-24	-21%	.	.	-12%
CCc1ccc(NC(=O)CSc2ccc(-c3ccco3)nn2)cc1	0%	14	-12%	?	20µM*	-8%
Cc1ccc(S(=O)(=O)c2nnn3c2nc(N2CCN(c4cccc(C)c4C)CC2)c2ccccc23)cc1C	i	0	0%	.	18%	-14%
C=CC(=O)NN(C)c1ncc(C(F)(F)F)cc1Cl	.	?	-13%	-6%	.	.
OCC1CCCN2CCCCC12 (stereo not drawn)	-15%	.	-1%	.	.	-14%
COc1ccc(-n2nc3ccc(NS(C)(=O)=O)cc3n2)cc1Cl	-13%	22	16%	?	-6%	-6%
CC(C)CNS(=O)(=O)c1ccc(CCC(=O)NCc2ccncc2)cc1	.	-5	4%	6%	8%	.
COc1ccc(Cl)cc1NC(=O)CN(c1cccc(C)c1C)S(C)(=O)=O	-23%	?	-18%	.	5%	-20%
COc1ccc2cc(C(=O)C3CCCN(Cc4cccc(C)n4)C3)ccc2c1 (stereo not drawn)	?	-67*	?	?	-21%	?
Cc1ccc(S(=O)(=O)N2CCCN(Cc3nc4ccccc4c(=O)[nH]3)CC2)cc1	-25%	1	0%	9%	45µM*	?
N#Cc1c(-c2ccco2)cc(C2CC2)nc1N	.	-22	-15%	25µM*	10µM*	.
COc1ccccc1Cc1c(-c2ccc(C#N)cc2)nc2c(Cl)cc(C(F)(F)F)cn12	-19%	.	-15%	.	.	23%
CC1(C)C(C=C(Cl)Cl)C1C(=O)Nc1ccc([N+](=O)[O-])cc1 (stereo not drawn)	?	-96*	?	?	-3%	18µM*
COc1ccc2nc(NC(=O)c3nc(S(=O)(=O)Cc4ccccc4)ncc3Cl)sc2c1	-20%	-101*	25µM*	.	4%	-15%
CC1(C)CC(NC(=O)c2cccc(S(=O)(=O)N(Cc3ccccc3)c3ccccc3)c2)CC(C)(C)N1	-21%	-18	-14%	2.2µM*	0%	?
CCN(CC)S(=O)(=O)c1ccc(C(=O)NC(=S)N(CCO)Cc2ccccc2)cc1	.	90	-12%	3%	-8%	.
CCc1nn2c(=O)cc(CSCC(=O)Nc3ccccc3F)nc2s1	.	.	-19%	6%	-11%	.
Cc1ccc(C(=O)NCC(c2ccco2)N2CCc3ccccc3C2)cc1C (stereo not drawn)	0%	16	0%	12%	0%	-20%
